The values below come from PubChem BioAssay (NCI).

Some test systems named below: RPMI-8226 leukemia; OVCAR-8 ovarian; OVCAR-4 ovarian; SK-OV-3 ovarian; IGROV1 ovarian; OVCAR-3 ovarian; HS 578T breast; NCI/ADR-RES ovarian; BT-549 breast; MDA-MB-435 melanoma; SW-620 colon; MCF7 breast; HCT-116 colon; HCC-2998 colon; KM12 colon; T-47D breast; OVCAR-5 ovarian.
Experiment in all cases: NCI-60 one-dose screen, 48 h (100 = growth as untreated, 0 = no growth, -100 = all killed)
Holding throughout (conditions): 10 µM unless noted

The panel holds about 83,000 compounds, 20% with a hit somewhere; the sample as a whole holds those more often.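 Single-dose data. Exposure time 48 hours. Values below 10 considered active.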 Values without a mark were called inactive. Active and inactive are the calls of the source.

For the compound `O=C(CN1C(=O)NC(c2ccccc2)(c2ccccc2)C1=O)c1ccc(N2CCCC2)cc1`, the growth is 70.1% with RPMI-8226 leukemia; 83.4% in the assay on OVCAR-8 ovarian; 72.8% with OVCAR-4 ovarian; 96.7% with SK-OV-3 ovarian; 85.5% with IGROV1 ovarian; 103% in the assay with OVCAR-3 ovarian. The growth with HS 578T breast is 87.7%; in the assay on NCI/ADR-RES ovarian, 67.2%; in the assay with BT-549 breast, 66.4%; in the assay with MDA-MB-435 melanoma, -4.2% (active); with SW-620 colon it was 70.2%; with MCF7 breast it was 49.8%. Further, the growth with HCT-116 colon is 66%; in the assay on HCC-2998 colon, 101%; in the assay with KM12 colon, 65.8%.

Take `COc1ccc(-c2nnc(SCC(=O)Nc3ccc(C(=O)/C=C/c4cc(OC)c(OC)c(OC)c4)cc3)n2-c2ccccc2)cc1OC`: the growth in the assay on RPMI-8226 leukemia is 16.7% [100 µM]; in the assay with OVCAR-8 ovarian, 15.9% [100 µM]; in the assay on OVCAR-4 ovarian it was -49% [100 µM] (active); with SK-OV-3 ovarian, -54.7% [100 µM] (active); in the assay on IGROV1 ovarian, -36.1% [100 µM] (active); with OVCAR-3 ovarian, -37% [100 µM] (active). The growth was 4.23% [100 µM] (active) in the assay with HS 578T breast; 46% [100 µM] in the assay on NCI/ADR-RES ovarian; -43.3% [100 µM] (active) with T-47D breast; -94.7% [100 µM] (active) with BT-549 breast; -16.1% [100 µM] (active) in the assay on MDA-MB-435 melanoma; 12.2% [100 µM] in the assay with SW-620 colon. For the same compound, the figures for the growth in the assay with MCF7 breast and in the assay on HCT-116 colon were 1.19% [100 µM] (active) and -84.5% [100 µM] (active), respectively.

As to `COC(=O)Nc1nc2ccc(C(=O)c3ccccc3N(C)C3COC3)cc2[nH]1`, the growth with RPMI-8226 leukemia is -8.33% (active); in the assay on OVCAR-8 ovarian, 34.7%; with OVCAR-5 ovarian it was 57%; in the assay on OVCAR-4 ovarian it was 75.8%; in the assay with IGROV1 ovarian, 58.6%; in the assay on OVCAR-3 ovarian, 14.6%. In addition, the growth is 53.3% in the assay with NCI/ADR-RES ovarian; 60.4% with BT-549 breast; -42.1% (active) in the assay with MDA-MB-435 melanoma; 14.9% in the assay on SW-620 colon; 19% in the assay on MCF7 breast; 30.4% in the assay on HCT-116 colon. Besides, the growth in the assay on HCC-2998 colon is 67.2%; in the assay with KM12 colon, 17%.

For `COc1cc(N2C(=O)C=CC2=O)ccc1N1C(=O)C=CC1=O`, the growth is 103% with RPMI-8226 leukemia; 110% with OVCAR-8 ovarian; 103% in the assay with OVCAR-5 ovarian; 110% with SK-OV-3 ovarian; 115% in the assay on IGROV1 ovarian; 104% in the assay on OVCAR-3 ovarian. Moreover, the growth in the assay on HS 578T breast was 102%; in the assay with NCI/ADR-RES ovarian it was 106%; in the assay with BT-549 breast it was 95.3%; with MDA-MB-435 melanoma it was 109%; in the assay on SW-620 colon, 85.4%; with HCT-116 colon it was 107%. The growth in the assay on HCC-2998 colon was 114%; in the assay on KM12 colon, 109%.

For the compound `COc1cc(/C=C/C(=O)c2ccc(F)cc2)ccc1OCCCCOc1cc2c(cc1OC)C(=O)N1CCCC1C=N2` (stereo not given), the growth in the assay with RPMI-8226 leukemia is -27.4% (active); in the assay with OVCAR-8 ovarian it was 8.79% (active); in the assay on OVCAR-5 ovarian it was -4.68% (active); with OVCAR-4 ovarian it was -11% (active); with SK-OV-3 ovarian, 10.7%; in the assay on HS 578T breast, 6.29% (active). The growth in the assay with NCI/ADR-RES ovarian was 27.1%; in the assay on T-47D breast it was 1.74% (active); with BT-549 breast, -49.9% (active); with MDA-MB-435 melanoma it was -71% (active); in the assay with SW-620 colon, -59% (active); in the assay on MCF7 breast, -19.5% (active). The results for the growth with HCC-2998 colon and in the assay with KM12 colon were -87.5% (active) and -64.1% (active), respectively.

As for `CC(C)C(=O)c1ccc(Cl)s1`, the growth in the assay with OVCAR-8 ovarian is 102%; with OVCAR-5 ovarian, 105%; with OVCAR-4 ovarian, 90.5%; with SK-OV-3 ovarian, 101%; in the assay on IGROV1 ovarian it was 96.2%; in the assay with OVCAR-3 ovarian, 106%. In addition, the growth with HS 578T breast is 100%; in the assay with NCI/ADR-RES ovarian it was 104%; in the assay on T-47D breast, 90.4%; in the assay on BT-549 breast, 104%; with MDA-MB-435 melanoma, 106%; in the assay on SW-620 colon it was 107%. Further, the growth in the assay with MCF7 breast was 88.9%; in the assay on HCT-116 colon, 97%; in the assay with HCC-2998 colon, 99.7%; with KM12 colon, 100%.

In the case of `O=C1C(Cl)=C(SC2=NCCN2)C(=O)c2ccccc21`, the growth was 65.8% in the assay on OVCAR-8 ovarian; 97.4% in the assay on OVCAR-5 ovarian; 80.5% in the assay with OVCAR-4 ovarian; 93.5% in the assay with SK-OV-3 ovarian; 46.8% in the assay with OVCAR-3 ovarian; 93.1% with HS 578T breast. Also, the growth in the assay with NCI/ADR-RES ovarian is 86.8%; with T-47D breast, 49.7%; in the assay with BT-549 breast it was 90.3%; in the assay with MDA-MB-435 melanoma, 62.7%; in the assay on SW-620 colon, 95.6%; with MCF7 breast, 61.1%. For the same compound, the growth in the assay on HCT-116 colon was 65%; in the assay on HCC-2998 colon it was 106%; with KM12 colon, 75.5%.

`NC(N)=Nc1ccc(/C=C2\C=Cc3ccccc32)cc1`: the growth in the assay with OVCAR-8 ovarian is 71.7%; with SK-OV-3 ovarian, 78.6%; in the assay on IGROV1 ovarian, 51.2%; with OVCAR-3 ovarian, 72.9%; in the assay on HS 578T breast it was 81.3%; with NCI/ADR-RES ovarian, 80.9%. Also, the growth in the assay with T-47D breast is 50.6%; with BT-549 breast, 81.5%; in the assay on MDA-MB-435 melanoma, 21.6%; with SW-620 colon, 33.5%; in the assay on MCF7 breast, 25%; in the assay on HCT-116 colon, 47.5%. For the same compound, the growth was 62.6% in the assay with HCC-2998 colon and 15.2% with KM12 colon.

In the case of `C=CCN(C)C`, the growth with RPMI-8226 leukemia is 117%; in the assay on OVCAR-8 ovarian, 106%; with OVCAR-5 ovarian, 109%; in the assay with SK-OV-3 ovarian it was 115%; with IGROV1 ovarian, 104%; in the assay on HS 578T breast, 98.1%. In addition, the growth in the assay with NCI/ADR-RES ovarian is 106%; in the assay with T-47D breast, 117%; in the assay on BT-549 breast, 101%; with MDA-MB-435 melanoma, 97.1%; in the assay on SW-620 colon it was 105%; in the assay with MCF7 breast it was 101%. Moreover, the growth in the assay on HCT-116 colon was 105%; with KM12 colon, 108%.
